Assay in all cases: PBM; 200 nM protein, PBS
What all share (conditions): dsDNA, one strand shown

The target of assay [1] is CRX (Homo sapiens, UniProt O43186 26-111).
The target in assay [2] is CRX (Homo sapiens, UniProt O43186 26-111, E42D).
Assay [3] concerns the target CRX (Homo sapiens, UniProt O43186 26-111, R41L).
In assay [4] the target is NKX3-2 (Homo sapiens, UniProt P78367 192-278, P234S).
Assay [5] concerns the target NKX3-2 (Homo sapiens, UniProt P78367 192-278).

Sequence of CRX (Homo sapiens, UniProt O43186 26-111, R41L) (O43186 26-111 R41L): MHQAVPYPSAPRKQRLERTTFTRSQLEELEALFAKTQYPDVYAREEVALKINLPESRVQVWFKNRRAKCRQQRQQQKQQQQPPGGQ
Sequence of CRX (Homo sapiens, UniProt O43186 26-111) (O43186 26-111): as the sequence (O43186 26-111 R41L) above, with L16R counted along it
Sequence of CRX (Homo sapiens, UniProt O43186 26-111, E42D) (O43186 26-111 E42D): as the sequence (O43186 26-111 R41L) above, with L16R, E17D counted along it
Sequence of NKX3-2 (Homo sapiens, UniProt P78367 192-278) (P78367 192-278): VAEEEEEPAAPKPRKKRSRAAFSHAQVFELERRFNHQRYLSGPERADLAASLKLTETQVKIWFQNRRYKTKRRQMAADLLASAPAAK
Sequence of NKX3-2 (Homo sapiens, UniProt P78367 192-278, P234S) (P78367 192-278 P234S): as the sequence (P78367 192-278) above, with P43S counted along it

For the sequence AAGATTAT, the binding signal is 12.9 upbm affinity estimate (log intensity, higher = more binding, comparable within an allelic series) in assay [1]; 12.8 upbm affinity estimate (log intensity, higher = more binding, comparable within an allelic series) in assay [2]; 12.8 upbm affinity estimate (log intensity, higher = more binding, comparable within an allelic series) in assay [3].

GCAACCGC: the binding signal was 8.47 upbm affinity estimate (log intensity, higher = more binding, comparable within an allelic series) in assay [1]; 8.38 upbm affinity estimate (log intensity, higher = more binding, comparable within an allelic series) in assay [2]; 8.34 upbm affinity estimate (log intensity, higher = more binding, comparable within an allelic series) in assay [3].

Consider TAAGATTA, for which the binding signal in assay [1] is 12.8 upbm affinity estimate (log intensity, higher = more binding, comparable within an allelic series); in assay [2], 12.6 upbm affinity estimate (log intensity, higher = more binding, comparable within an allelic series); in assay [3] it was 12.4 upbm affinity estimate (log intensity, higher = more binding, comparable within an allelic series).

As to GACGCTAC, the binding signal was 8.4 upbm affinity estimate (log intensity, higher = more binding, comparable within an allelic series) in assay [1]; 8.38 upbm affinity estimate (log intensity, higher = more binding, comparable within an allelic series) in assay [2]; 8.27 upbm affinity estimate (log intensity, higher = more binding, comparable within an allelic series) in assay [3].

For the sequence ACCAGTCG, the binding signal is 8.53 upbm affinity estimate (log intensity, higher = more binding, comparable within an allelic series) in assay [1]; 8.43 upbm affinity estimate (log intensity, higher = more binding, comparable within an allelic series) in assay [2]; 10.4 upbm affinity estimate (log intensity, higher = more binding, comparable within an allelic series) in assay [4]; 8.32 upbm affinity estimate (log intensity, higher = more binding, comparable within an allelic series) in assay [3]; 10.4 upbm affinity estimate (log intensity, higher = more binding, comparable within an allelic series) in assay [5].

In the case of CTCTCTCC, the binding signal in assay [1] is 8.11 upbm affinity estimate (log intensity, higher = more binding, comparable within an allelic series); in assay [2], 8.15 upbm affinity estimate (log intensity, higher = more binding, comparable within an allelic series); in assay [3], 8.3 upbm affinity estimate (log intensity, higher = more binding, comparable within an allelic series).

AATCTCCC: the binding signal was 10.7 upbm affinity estimate (log intensity, higher = more binding, comparable within an allelic series) in assay [1]; 10.4 upbm affinity estimate (log intensity, higher = more binding, comparable within an allelic series) in assay [2]; 10.6 upbm affinity estimate (log intensity, higher = more binding, comparable within an allelic series) in assay [3].

In the case of GCGTGCAC, the binding signal in assay [1] is 8.43 upbm affinity estimate (log intensity, higher = more binding, comparable within an allelic series); in assay [2], 8.37 upbm affinity estimate (log intensity, higher = more binding, comparable within an allelic series); in assay [3] it was 8.37 upbm affinity estimate (log intensity, higher = more binding, comparable within an allelic series).

ACTGCTGG: the binding signal was 8.37 upbm affinity estimate (log intensity, higher = more binding, comparable within an allelic series) in assay [1]; 8.49 upbm affinity estimate (log intensity, higher = more binding, comparable within an allelic series) in assay [2]; 8.37 upbm affinity estimate (log intensity, higher = more binding, comparable within an allelic series) in assay [3].

AGTGCACG: the binding signal was 8.25 upbm affinity estimate (log intensity, higher = more binding, comparable within an allelic series) in assay [1]; 8.27 upbm affinity estimate (log intensity, higher = more binding, comparable within an allelic series) in assay [2]; 8.23 upbm affinity estimate (log intensity, higher = more binding, comparable within an allelic series) in assay [3].

Regarding AGAAGGAG, the binding signal is 8.23 upbm affinity estimate (log intensity, higher = more binding, comparable within an allelic series) in assay [1]; 8.28 upbm affinity estimate (log intensity, higher = more binding, comparable within an allelic series) in assay [2]; 8.25 upbm affinity estimate (log intensity, higher = more binding, comparable within an allelic series) in assay [3].

ACGCCACG: the binding signal in assay [1] is 8.27 upbm affinity estimate (log intensity, higher = more binding, comparable within an allelic series); in assay [2], 8.14 upbm affinity estimate (log intensity, higher = more binding, comparable within an allelic series); in assay [3], 8.23 upbm affinity estimate (log intensity, higher = more binding, comparable within an allelic series).

With AAGGGTGG, the binding signal in assay [1] was 8.2 upbm affinity estimate (log intensity, higher = more binding, comparable within an allelic series); in assay [2] it was 8.31 upbm affinity estimate (log intensity, higher = more binding, comparable within an allelic series); in assay [3], 8.33 upbm affinity estimate (log intensity, higher = more binding, comparable within an allelic series).

Turning to CGGATTAC, the binding signal in assay [1] was 13.4 upbm affinity estimate (log intensity, higher = more binding, comparable within an allelic series); in assay [2] it was 13.3 upbm affinity estimate (log intensity, higher = more binding, comparable within an allelic series); in assay [3], 13.3 upbm affinity estimate (log intensity, higher = more binding, comparable within an allelic series).

For the sequence AGATTATG, the binding signal was 12.7 upbm affinity estimate (log intensity, higher = more binding, comparable within an allelic series) in assay [1]; 12.6 upbm affinity estimate (log intensity, higher = more binding, comparable within an allelic series) in assay [2]; 12.6 upbm affinity estimate (log intensity, higher = more binding, comparable within an allelic series) in assay [3].

As for ATAAAACC, the binding signal in assay [1] was 10.7 upbm affinity estimate (log intensity, higher = more binding, comparable within an allelic series); in assay [2] it was 10.4 upbm affinity estimate (log intensity, higher = more binding, comparable within an allelic series); in assay [3] it was 10.2 upbm affinity estimate (log intensity, higher = more binding, comparable within an allelic series).

AGTGTGTC: the binding signal was 8.28 upbm affinity estimate (log intensity, higher = more binding, comparable within an allelic series) in assay [1]; 8.38 upbm affinity estimate (log intensity, higher = more binding, comparable within an allelic series) in assay [2]; 8.38 upbm affinity estimate (log intensity, higher = more binding, comparable within an allelic series) in assay [3].

As to CCGGATAA, the binding signal is 11.5 upbm affinity estimate (log intensity, higher = more binding, comparable within an allelic series) in assay [1]; 11.3 upbm affinity estimate (log intensity, higher = more binding, comparable within an allelic series) in assay [2]; 10.9 upbm affinity estimate (log intensity, higher = more binding, comparable within an allelic series) in assay [3].

Turning to CGGGACCC, the binding signal in assay [1] was 8.17 upbm affinity estimate (log intensity, higher = more binding, comparable within an allelic series); in assay [2], 8.21 upbm affinity estimate (log intensity, higher = more binding, comparable within an allelic series); in assay [3] it was 8.21 upbm affinity estimate (log intensity, higher = more binding, comparable within an allelic series).

With GGCGTCCC, the binding signal was 8.17 upbm affinity estimate (log intensity, higher = more binding, comparable within an allelic series) in assay [1]; 8.13 upbm affinity estimate (log intensity, higher = more binding, comparable within an allelic series) in assay [2]; 8.1 upbm affinity estimate (log intensity, higher = more binding, comparable within an allelic series) in assay [3].

As for CGATAATC, the binding signal was 12.8 upbm affinity estimate (log intensity, higher = more binding, comparable within an allelic series) in assay [1]; 12.7 upbm affinity estimate (log intensity, higher = more binding, comparable within an allelic series) in assay [2]; 12.7 upbm affinity estimate (log intensity, higher = more binding, comparable within an allelic series) in assay [3].

AGATTATA: the binding signal was 12.9 upbm affinity estimate (log intensity, higher = more binding, comparable within an allelic series) in assay [1]; 12.8 upbm affinity estimate (log intensity, higher = more binding, comparable within an allelic series) in assay [2]; 12.8 upbm affinity estimate (log intensity, higher = more binding, comparable within an allelic series) in assay [3].

With ATAACCCC, the binding signal in assay [1] is 10.6 upbm affinity estimate (log intensity, higher = more binding, comparable within an allelic series); in assay [2] it was 10.4 upbm affinity estimate (log intensity, higher = more binding, comparable within an allelic series); in assay [3] it was 10.2 upbm affinity estimate (log intensity, higher = more binding, comparable within an allelic series).

In the case of GCTATTTA, the binding signal is 10.3 upbm affinity estimate (log intensity, higher = more binding, comparable within an allelic series) in assay [1]; 10.1 upbm affinity estimate (log intensity, higher = more binding, comparable within an allelic series) in assay [2]; 10 upbm affinity estimate (log intensity, higher = more binding, comparable within an allelic series) in assay [3].

Take GAAGTTCC: the binding signal in assay [1] is 8.51 upbm affinity estimate (log intensity, higher = more binding, comparable within an allelic series); in assay [2], 8.44 upbm affinity estimate (log intensity, higher = more binding, comparable within an allelic series); in assay [3], 8.28 upbm affinity estimate (log intensity, higher = more binding, comparable within an allelic series).

Consider GGGTGGCA, for which the binding signal in assay [1] is 8.24 upbm affinity estimate (log intensity, higher = more binding, comparable within an allelic series); in assay [2], 8.24 upbm affinity estimate (log intensity, higher = more binding, comparable within an allelic series); in assay [3], 8.32 upbm affinity estimate (log intensity, higher = more binding, comparable within an allelic series).

On to CGAGCACG, for which the binding signal in assay [1] is 8.2 upbm affinity estimate (log intensity, higher = more binding, comparable within an allelic series); in assay [2], 8.12 upbm affinity estimate (log intensity, higher = more binding, comparable within an allelic series); in assay [3] it was 8.16 upbm affinity estimate (log intensity, higher = more binding, comparable within an allelic series).

For the sequence GATTATCC, the binding signal was 12.9 upbm affinity estimate (log intensity, higher = more binding, comparable within an allelic series) in assay [1]; 12.9 upbm affinity estimate (log intensity, higher = more binding, comparable within an allelic series) in assay [2]; 12.8 upbm affinity estimate (log intensity, higher = more binding, comparable within an allelic series) in assay [3].

ACAGGCAC: the binding signal was 8.14 upbm affinity estimate (log intensity, higher = more binding, comparable within an allelic series) in assay [1]; 8.14 upbm affinity estimate (log intensity, higher = more binding, comparable within an allelic series) in assay [2]; 8.23 upbm affinity estimate (log intensity, higher = more binding, comparable within an allelic series) in assay [3].

Take AGCACCAG: the binding signal in assay [1] is 8.33 upbm affinity estimate (log intensity, higher = more binding, comparable within an allelic series); in assay [2], 8.39 upbm affinity estimate (log intensity, higher = more binding, comparable within an allelic series); in assay [3], 8.39 upbm affinity estimate (log intensity, higher = more binding, comparable within an allelic series).

GAACGCCC: the binding signal in assay [1] was 8.05 upbm affinity estimate (log intensity, higher = more binding, comparable within an allelic series); in assay [2], 8.12 upbm affinity estimate (log intensity, higher = more binding, comparable within an allelic series); in assay [3] it was 8.13 upbm affinity estimate (log intensity, higher = more binding, comparable within an allelic series).

On to AATTCCAT, for which the binding signal is 10.2 upbm affinity estimate (log intensity, higher = more binding, comparable within an allelic series) in assay [1]; 10.1 upbm affinity estimate (log intensity, higher = more binding, comparable within an allelic series) in assay [2]; 9.91 upbm affinity estimate (log intensity, higher = more binding, comparable within an allelic series) in assay [3].

On to GCTTAAGC, for which the binding signal in assay [1] was 12.8 upbm affinity estimate (log intensity, higher = more binding, comparable within an allelic series); in assay [2], 12.7 upbm affinity estimate (log intensity, higher = more binding, comparable within an allelic series); in assay [3], 11.7 upbm affinity estimate (log intensity, higher = more binding, comparable within an allelic series).

Turning to GTTTAAAA, the binding signal was 9.91 upbm affinity estimate (log intensity, higher = more binding, comparable within an allelic series) in assay [1]; 9.79 upbm affinity estimate (log intensity, higher = more binding, comparable within an allelic series) in assay [2]; 9.59 upbm affinity estimate (log intensity, higher = more binding, comparable within an allelic series) in assay [3].

Consider GAACGTTC, for which the binding signal in assay [1] was 8.02 upbm affinity estimate (log intensity, higher = more binding, comparable within an allelic series); in assay [2], 7.99 upbm affinity estimate (log intensity, higher = more binding, comparable within an allelic series); in assay [3] it was 8.07 upbm affinity estimate (log intensity, higher = more binding, comparable within an allelic series).

Values taken from PMC11006913.
